Screens as filed in PubChem BioAssay.
BAZ2B block – qHTS Assay for Inhibitors of BAZ2B; Bromodomain adjacent to zinc finger domain protein 2B (Homo sapiens), Q9UIF8; AlphaScreen BAZ2B-H3K14Ac peptide displacement; Potency, µM (top dose mostly 114 µM), inactives show top-dose activity change, negative = inhibition, usual class: inhibitors; actives 4.4% (n = 360,000); further: potency means the concentration at half of the fitted maximal effect; on the % scale 0 is the no-effect control and ±100 the full control effect; nearly all actives have a fitted effect of over 60% in size
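Compounds, titrated to a top concentration of 110 uM, were incubated 30 min at room temperature with preformed BAZ2B/acetyl-K14 H3 peptide complex (50 nM each). Proximity signal was measured by AlphaScreen after 20 min with beads.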
HP1b binding inh – HTS for Inhibitors of HP1-beta Chromodomain Interactions with Methylated Histone Tails | AlphaScreen HP1-beta / biotin-H3K9me3 peptide binding | actives 0.56% (n = 390,000) | Chromobox protein homolog 1 (Homo sapiens), P83916 | Potency, µM (top dose mostly 114 µM), for the others: at the highest dose activity change, negative = inhibition, most hits filed as inhibitors | AID 540317, 2011; further: potency means the concentration at half of the fitted maximal effect; nearly all actives have a fitted effect of over 70% in size
Target sequence (P83916 whole entry, looked up): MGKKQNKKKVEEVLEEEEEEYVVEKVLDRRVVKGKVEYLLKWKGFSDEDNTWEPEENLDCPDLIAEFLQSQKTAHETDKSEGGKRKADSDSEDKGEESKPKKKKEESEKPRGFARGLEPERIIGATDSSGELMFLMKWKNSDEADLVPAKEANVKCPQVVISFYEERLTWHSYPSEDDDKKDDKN
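AlphaScreen: HP1-beta (50 nM) preformed 30 min with biotin-H3(1-18)K9me3 peptide (50 nM) in PBS pH 7.4, 0.01% Tween-20. Compound added for 30 min at RT, then streptavidin donor/nickel chelate acceptor beads (10 ug/mL) for 30 min.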
JMJD2A Tudor – qHTS Assay for Inhibitors of JMJD2A-Tudor Domain. Potency, µM (highest dose often 114 µM), inactives show at the top dose activity change, negative = inhibition, actives largely listed as inhibitors. actives 4.4% (n = 390,000). AID 504339, 2011. AlphaScreen JMJD2A-Tudor / H3K4me3 peptide binding; further: potency means the concentration at half of the fitted maximal effect; on the % scale 0 is the no-effect control and ±100 the full control effect; nearly all actives have a fitted effect of over 50% in size
PI5P4Ka inh – qHTS for Inhibitors of phosphatidylinositol 5-phosphate 4-kinase (PI5P4K); Phosphatidylinositol 5-phosphate 4-kinase type-2 alpha (Homo sapiens), P48426; PI5P4Kalpha enzyme, ADP-Glo luminescence, 60 min; active compounds read low; max response, %; actives 1.2% (n = 330,000); active means max response of -50% or lower; inconclusive means between -30% and -50%; inactive means -30% or higher; further: value at the top dose of about 77 µM; on the % scale 0 is the no-effect control and ±100 the full control effect
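qHTS, 1536-well: enzyme/substrate mix, compound by pin tool, 5 microM ATP final; RT 60 min; ADP-Glo reagents 1 (45 min) then 2 (30 min); luminescence.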
PLK1 PBD inh – qHTS for Inhibitors of PLK1-PDB (polo-like kinase 1 - polo-box domain): Primary Screen; Plk1 PBD binding of FITC phosphopeptide, fluorescence polarization; actives 2.8% (n = 360,000); Serine/threonine-protein kinase PLK1 (Homo sapiens), P53350; Potency, µM, for inactives: max response, negative = inhibition, hits mostly inhibitors; AID 720504, 2013; further: potency means the concentration at half of the fitted maximal effect; series mostly up to about 57 µM; on the % scale 0 is the no-effect control and ±100 the full control effect; nearly all actives have a fitted effect of over 65% in size
G9a block – qHTS Assay for Inhibitors of Histone Lysine Methyltransferase G9a; Histone-lysine N-methyltransferase EHMT2 (Homo sapiens), Q96KQ7; G9a H3K9 monomethylation, AlphaScreen, 2 h; AID 504332, 2011; actives 8.8% (n = 350,000); Potency, µM (doses to about 102 µM), for inactives: at the top dose activity, negative = inhibition, actives largely listed as inhibitors; further: potency means the concentration at half of the fitted maximal effect; on the % scale 0 is the no-effect control and ±100 the full control effect; nearly all actives have a fitted effect of over 75% in size
Target sequence (Q96KQ7 913-1193 limits assumed): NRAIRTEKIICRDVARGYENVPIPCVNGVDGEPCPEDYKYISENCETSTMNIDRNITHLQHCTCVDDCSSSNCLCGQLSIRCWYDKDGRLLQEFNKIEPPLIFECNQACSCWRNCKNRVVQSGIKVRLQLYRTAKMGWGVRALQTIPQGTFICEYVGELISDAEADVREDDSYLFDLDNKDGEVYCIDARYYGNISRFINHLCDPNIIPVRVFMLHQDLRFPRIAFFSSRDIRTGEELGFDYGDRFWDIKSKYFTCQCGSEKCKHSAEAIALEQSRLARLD
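G9a (20 nM) was preincubated 15 min with compound, then reacted 2 h at room temperature with 500 nM biotin-H3K9 peptide and 20 µM SAM. Monomethyl-H3K9 detected by AlphaScreen using anti-H3K9me1 antibody.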
* marks the source's active call; other numbers are inactive results; u = inconclusive; x = not tested or not shown; [ ] = dose if it differs, or a comment. Shown are actives, neighbours in structure and some others; about 12% of the full set was active somewhere. Unless noted, the call rests on the fitted dose curve; in most records, active means well fitted curve in the direction sought with a large enough effect; inconclusive means small, poorly fitted or top-dose-only effect, or another doubt; inactive means no such curve, though single readings can be large; an effect the other way counts as inactive or inconclusive.

SMILES	BAZ2B block	HP1b binding inh	JMJD2A Tudor	PI5P4Ka inh	PLK1 PBD inh	G9a block
Cc1ccccc1S(=O)Cc1ccc(C(=O)NC2CCCCCC2)o1 (centres undefined)	x	10%	-26%	x	x	-24%[59 µM]
Cc1ccc(NC(=O)c2cc(NC(=O)/C=C\C(=O)O)ccc2N2CCCCC2)cc1	u	4%	-30%	-69*	u	-6%
O=C(c1ccco1)N1CCC2(CCCN(C(c3ccccc3)c3ccccc3)C2)CC1	x	x	x	x	x	-7%[12.7 µM]
CCCCCC=CCC=CCCCCCCCC(=O)OCC	x	x	x	x	x	-1%[12.7 µM]
COc1ccc(C)cc1NC(=O)Cn1c(=O)ccc2cc(S(=O)(=O)N3CCC(C)CC3)ccc21	0%	10%[57 µM]	-32%	x	x	1%[59 µM]
Cc1ccc(OCCOC(=O)c2nc3nccc(C)n3n2)cc1	-13%	-9%	-22%[11.4 µM]	-20	27µM*	-1%
CC(=O)N1c2ccc(S(=O)(=O)NCCC(=O)Nc3ccc(Cl)cc3)cc2CC1C (centres undefined)	x	x	x	5	1%	x
COc1ccccc1N1CCN(C(=O)c2cc(CC(C)C)on2)CC1	6%	63%	3%	x	x	-3%[59 µM]
COC(=O)C1CC23C=CCN4CCC5(c6ccccc6NC15C2C)C43 (centres undefined)	-24%	30%[57 µM]	u	-1	-24%	40µM*
CCc1ccc(CN2CCCC(C(=O)N3CCCCC3)C2)cc1 (centres undefined)	79µM*	-32%	45µM*	0	-11%	8.9µM*
CCN(Cc1ccccc1)S(=O)(=O)c1ccc(C(=O)N(CCCN(C)C)c2nc3ccc(F)cc3s2)cc1	28µM*	-2%	u	3	0%	x
CCOc1ccccc1NC(=O)CSc1nc2c(oc3ccccc32)c(=O)n1C(C)C	4%	38%	4%	x	x	14%[59 µM]
CCOC(=O)C1CCN(C(=O)Cc2cccs2)CC1	-4%	-17%	-5%[11.4 µM]	-18	30µM*	-3%[59 µM]
Cc1ccc(/C=C2\C(=O)NC(=O)N2C)o1	-33%	26%	-15%	-14	-8%	35µM*
CC(=O)N1CCN(CCN=CC2=C(O)CC(c3ccc(Cl)cc3)CC2=O)CC1 (centres undefined)	-6%	50%	-12%	-5	-7%	50µM*
COc1cc(-c2ccno2)ccc1S(=O)(=O)N1CCN(c2cccc(Cl)c2)CC1	-15%	27%	-17%	x	x	3%[59 µM]
Cc1cc(C)n(Cc2ccc(C(=O)N/N=C/c3ccc(-c4ccc([N+](=O)[O-])cc4)o3)o2)n1	20µM*	u	50µM*	0	-21%	-24%
Nc1ncnc2c1nc(Br)n2C1O[C@H]2COP(=O)(O)O[C@@H]2C1O (some centres undefined)	x	x	x	x	x	24%[12.7 µM]
Cc1ccc(-c2nc(SCCOc3ccccc3C)n3[nH]c(=O)cc3n2)cc1	8%	52%	-25%	x	x	68%[59 µM]
COc1ccc2c(-c3ccccc3)cc(SC(C)C(N)=O)nc2c1 (centres undefined)	-2%	39%	-5%[57.1 µM]	1	u	13µM*
Cc1cc(C)c2c(c1)c(C)cc1nnc(SCc3ccccc3C#N)n12	u	32%	-16%	x	x	-34%[59 µM]
COc1ccc(CNC(=O)c2ccc3c(=O)n(CCCN4CCCC4=O)c(=S)[nH]c3c2)cc1	-17%	9%	-20%	-13	-12%	15%[59 µM]
CCCOc1ccc(CNC(=O)c2ccc(C)c(-n3c(C)nc4cccnc43)c2)cc1	-12%	32%	0%	x	x	-3%[59 µM]
C=CCN(C(=O)c1csnn1)C(C(=O)NC1CCCCC1)c1ccc(F)cc1 (centres undefined)	3%	5%	-8%	10	-2%	-1%
CCCC1(c2ccccc2)NC(=O)N(CC(=O)Nc2cc(OC)cc(OC)c2)C1=O (centres undefined)	-3%	18%	-15%	0	-17%	10%
CCCS(=O)(=O)NC(=O)C1(C)CCN(C(=O)CSc2ccccc2)C1 (centres undefined)	x	x	x	0	-12%	x
